Screening results (PubChem)
Pf Dd2 inh: qHTS Primary assay for Inhibitors of Plasmodium falciparum Dd2 growth in vitro; AID 1347417, 2020; P. falciparum Dd2 growth, SYBR Green, 72 h; hit rate 4.3% among 120,000; Potency, µM (series often up to 28.9 µM), without a hit: top-dose activity, negative = inhibition, hits mostly inhibitors; active = well fitted inhibition curve with a large enough effect;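 note: plate controls were DMSO vehicle for no effect and reference drug for full effect; nearly all actives have a fitted effect of over 65% in size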
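Readout: SYBR Green fluorescence, 485 nm excitation, 535 nm emission, after ~16 h lysis at 37C. Before that, Dd2-infected red cells (2.5% hematocrit) grew 72 h with compound, 29 uM top final concentration.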
Active calls of the source: *; i = inactive; [ ] = remark or other dose. This excerpt belongs to a sample that is enriched for hits. Potency is the fitted concentration of half-maximal effect.

SMILES | Pf Dd2 inh
O=C(NCCCN1CCOCC1)c1ccc2c(c1)N(Cc1ccccc1)C(=O)c1ccccc1S2 | i
Cc1cc(C)n2nc(CC(=O)NC[C@@H]3C[C@H](F)CN3)nc2n1 | -8%
CC(C)NC(=O)N1CCC2(CC1)CN(Cc1ccncc1)Cc1ccccc1O2 | 2%
COc1ccc(-n2nc(C3CCN(Cc4ccc(N(C)C)cc4)CC3)[nH]c2=O)cc1 | -3%
CC(C)(C)CNC1(Cc2cc(CCO)on2)COC1 | -3%[44.1 µM]
C[C@@H]1C(=O)O[C@H]2[C@H]1CC[C@@]1(C)Cc3sc(NCc4ccccc4)nc3[C@@H](C)[C@H]21 | -18%[44.1 µM]
O=C(COc1ccc(Cl)cc1)Nc1sc2c(c1C(=O)Nc1cccc(Cl)c1)CCCC2 | 1%
Cc1c(Cl)cccc1NC(=O)CN1C(=O)NC2(CCOCC2)C1=O | i
CCN1c2cc(C(=O)NCc3cc(F)ccc3F)ccc2C(=O)N2CCCCC21 (stereo not drawn) | 4µM*
O=C(c1ccccc1F)N1CCC(N2C(=O)C(O)C23CCCCC3)CC1 (stereo not drawn) | -8%
CCn1cc(-c2ccc(C)cc2)cc1C(=O)O | 3%
CCNC(=O)C1(c2ccc(NC(=O)C(C)C)cc2)CCCCC1 | -13%
C[S+](=O)([O-])N1Cc2ccccc2CC2(CCN(Cc3ccccn3)CC2)C1 | -19%
O=C(NCc1nnc2ccc(-c3ccccc3)nn12)c1ccco1 | -10%
CCc1ccccc1Nc1nn2c(=O)c3ccc(C(=O)NCc4cccs4)cc3nc2s1 | 14µM*
O=C(Nc1ccc(-c2nnc3n2CCCC3)cc1)c1ccncc1 | i
COc1ccc(CN2C[C@@H]3C(=O)N(Cc4ccc5c(c4)OCO5)C(=O)[C@@H]3C2)c(OC)c1 | i
Cc1ccc(C#N)c(N2CCC(c3nnc(Cn4cncn4)n3C)CC2)n1 | 5%
Clc1cccnc1-c1cc(NCc2ccccn2)nc2[nH]ccc12 | 8.9µM*
Cc1ccc(CN2C(=O)OC(c3cccc(NC(=O)c4cccs4)c3)C2C(=O)NC2CC2)cc1 (stereo not drawn) | -18%
Cc1c(Cl)cccc1-n1ncc(C(=O)N2CCC(C)CC2)c1C1CCN(C(=O)OC(C)(C)C)CC1 | 11µM*
COc1ccc(NC(=O)Cn2ccn3nc4c(c3c2=O)CCCCC4)cc1Cl | i
CC(=O)N1CCN(C[C@@H]2C=C(C)[C@H](Cc3nnc(-c4ccncc4)o3)C[C@H]2C(C)C)CC1 | 11µM*
Cc1ccc(C)c(N2CCN(C(=O)C(CC(C)C)NS(=O)(=O)c3ccc4nc(C)sc4c3)CC2)c1 (stereo not drawn) | 7.9µM*
CCCn1c2ccccc2c2cnn(CC(=O)N3CCN(c4ccccc4F)CC3)c(=O)c21 | i
SMILES | Pf Dd2 inh
CCN1C(=O)N(C2Cc3ccccc3C2)C(=O)C12CCN(Cc1cnn(-c3ccccc3)c1)CC2 | -8%
CC(C)(C)c1ccc(-c2cc(C[C@H]3CNCC[C@H]3CC(=O)N3CCC(n4c(=O)[nH]c5ccccc54)CC3)no2)cc1 | 6.3µM*
COC(=O)[C@H](NC(=O)[C@@H]1C[C@@H](NC(=O)CSC)CCN1S(=O)(=O)c1ccc(OC)cc1)C(C)C | 5%
COc1cccc(CN2CCC(Oc3ccc(C(=O)NC4CCCC4)cc3Cl)CC2)c1 | 11µM*
CCCc1noc(-c2cccn3c(CNC(=O)Cc4ccccc4Cl)nnc23)n1 | i
CN1C(=O)c2ccccc2Sc2ccc(NC(=O)c3ccccc3F)cc21 | -4%
CN1CCCC2(C1)CN(C)c1ccc(C(=O)NCCc3ccccc3)cc12 (stereo not drawn) | -27%[44.1 µM]
COc1cc2nc(NCCc3cccc(C)c3)n3nc(-c4ccccc4)nc3c2cc1OC | 0.5µM*
Fc1ccccc1CCC1CCCN(c2nnnn2-c2ccccc2)C1 (stereo not drawn) | -16%
COc1cccc(CC(=O)N2CCC3(CC2)CC(N(Cc2ccccc2)C2CC2)CCO3)c1 (stereo not drawn) | -17%
CS(=O)(=O)N1CCC(C2CCN(C(=O)c3ccc4[nH]ccc4c3)C2)CC1 (stereo not drawn) | -11%
O=C(NCC1CC1)C1Cn2cccc2C(=O)N1Cc1ccccc1 (stereo not drawn) | -21%
O=C(CSc1n[nH]c(-c2ccccc2)n1)N1CCN(c2ccc(F)cc2)CC1 | 5%
COC[C@@H]1CN(Cc2cc(C)nn2C)C[C@H]1C(=O)NC1CC1 | 32%
CC(C)NC(=O)c1cnc2c(c1)N(C(=O)Cc1ccc(C(C)C)cc1)CCC2 | i
COc1cccc(Cn2c(=O)n(CC3CCC(C(=O)N4CCOCC4)CC3)c(=O)c3sccc32)c1 (stereo not drawn) | 8.9µM*
FC(F)(F)c1ccc(N2C3CCC2CN(Cc2ccc(-c4cncnc4)cc2)C3)cc1 | -20%
CC(C)(NC(=O)c1cccs1)C(=O)N[C@@H]1CCOC[C@H]1OCC1CCC1 | -3%
CCn1c(CN2CCCCC2)nc2cc(NC(=O)c3cccc([N+](=O)[O-])c3)ccc21 | 3.5µM*
CC(C(=O)NCCc1ccccc1)N1C(=O)COc2ccc(C(=O)COc3ccc(Cl)cc3)cc21 (stereo not drawn) | i
COCCNC(=O)c1cc(C2CC2)nc2onc(C3CCNC3)c12 (stereo not drawn) | 3%
CCOC(=O)c1cnc2c(C(F)(F)F)cccc2c1Nc1cccc(C(=O)OC)c1 | 2.8µM*
CC(=O)N1CC2(CCN(Cc3cncn3C3CC3)CC2)CC1C(=O)O (stereo not drawn) | -2%
CN(C)c1nc2c(c(=O)[nH]1)CCN(C(=O)CCCS(N)(=O)=O)C2 | -5%
COc1ccccc1CN1CCc2c(n(CCOc3ccccc3)n(-c3ccccc3)c2=O)C1 | -23%
SMILES | Pf Dd2 inh
Cc1ccc(C(=O)N2CCC(C(NC(=O)c3ccccc3C)C(=O)NCC(C)C)CC2)cc1 (stereo not drawn) | 7.9µM*
O=C(c1cccnc1)N1CCC(c2nnc3n2C(C(=O)N2CCCC2)CC3)CC1 (stereo not drawn) | 11%
CC(C)c1ccc(S(=O)(=O)c2nnn3c2nc(N2CCCC2)c2sccc23)cc1 | 0%
Cc1c(CNC2CCCCC2)c(C(=O)O)c(C)n1Cc1ccc(Cl)cc1 | -25%
CC(CCc1ccccc1)NC(=O)c1noc(-c2ccc[nH]c2=O)n1 (stereo not drawn) | -26%
Cc1ccc(NC(=O)Nc2ccc(C)n(CC(=O)N3CCC(C)CC3)c2=O)cc1 | i
O=C(C1CCCCC1)N(Cc1cccnc1)c1nc2ccc(Cl)cc2s1 | 3.2µM*
COc1ccc(CN2Cc3cc(NC(=O)c4ccc(F)cc4)ccc3OC(C)C2=O)c(OC)c1 (stereo not drawn) | i
CC[C@H]1CN(S(C)(=O)=O)CC[C@H]1CC(=O)NCCSC | 9%[44.1 µM]
COc1ccc(-c2cnc3n2CC(C(=O)NCCCN2CCN(C)CC2)CC3)cc1 (stereo not drawn) | 21%
Cc1ccc(CNC(=O)c2ccc3c(c2)c(C)c(C)n3Cc2ccccc2)o1 | -29%
Cc1ccoc1C(=O)N1CC[C@@H](c2sccc2C)[C@H](O)C1 | -18%
O=C(NCC(c1cccnc1)N1CCN(c2ccccc2F)CC1)C(=O)Nc1ccc(F)cc1F (stereo not drawn) | 3.2µM*
CNC(=O)C1(N2CCC[C@H]2C(=O)N2CCOCC2)COC1 | 1%[44.1 µM]
O=C(Nc1ccncc1)c1ccnc(-c2nnc3ccc(N4CCOCC4)nn23)c1 | i
Cc1ccc(Cn2c(CO)cnc2SCc2ccc(F)cc2)cc1 | -20%
